From PubChem
Most compounds without a hit are left out; they make up all but 10% or so of the library.
12-hLO inh: inhibitors of human 12-lipoxygenase (ALOX12); P18054; AID 1452; Potency, µM (doses to about 57.1 µM), for inactives: top-dose activity change, negative = inhibition, actives largely listed as inhibitors; purified 12-hLO, xylenol orange hydroperoxide absorbance; hit rate 0.12% among 150,000; active = well fitted inhibition curve with a large enough effect; inconclusive = small, poorly fitted or top-dose-only effect; also: potency is read from the fitted curve at half-maximal effect; nearly all actives have a fitted effect of over 55% in size
Target sequence (P18054 whole entry, looked up): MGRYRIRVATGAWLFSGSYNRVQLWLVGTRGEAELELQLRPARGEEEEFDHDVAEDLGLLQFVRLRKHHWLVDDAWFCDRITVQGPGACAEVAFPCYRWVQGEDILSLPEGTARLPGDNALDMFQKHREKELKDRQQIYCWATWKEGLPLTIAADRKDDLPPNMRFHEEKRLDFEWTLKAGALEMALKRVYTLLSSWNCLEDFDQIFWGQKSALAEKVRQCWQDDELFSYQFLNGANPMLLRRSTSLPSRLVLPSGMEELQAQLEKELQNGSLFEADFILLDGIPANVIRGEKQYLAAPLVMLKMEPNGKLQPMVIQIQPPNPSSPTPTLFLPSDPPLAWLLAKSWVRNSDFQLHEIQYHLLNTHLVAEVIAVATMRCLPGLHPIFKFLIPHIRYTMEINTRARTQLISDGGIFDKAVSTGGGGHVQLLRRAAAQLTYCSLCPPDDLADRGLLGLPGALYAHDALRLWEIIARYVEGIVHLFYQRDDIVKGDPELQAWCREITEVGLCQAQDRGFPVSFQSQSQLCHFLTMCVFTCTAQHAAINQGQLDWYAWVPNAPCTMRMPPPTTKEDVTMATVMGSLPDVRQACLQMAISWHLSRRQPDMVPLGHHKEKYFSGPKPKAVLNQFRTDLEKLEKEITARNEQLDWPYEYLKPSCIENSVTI
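Purified human 12hLO (150 nM), preincubated 15 min with compound, then 40 uM arachidonic acid for 30 min, room temperature, Hepes pH 7.0 with 0.01% Triton X-100. Hydroperoxide detected by ferrous iron/xylenol orange; 573/405 nm absorbance ratio gives reaction progress.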
ALDH1A1 block: inhibitors of human aldehyde dehydrogenase 1A1; P00352; Purified ALDH1A1, NADH fluorescence, propionaldehyde substrate; Potency, µM (series often up to 75.3 µM), without a hit: at the highest dose activity, negative = inhibition, usual class: inhibitors; hit rate 7.3% among 220,000;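 also: potency is read from the fitted curve at half-maximal effect; plate controls were no enzyme wells and a reference inhibitor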
HPGD inh: inhibitors of human 15-hydroxyprostaglandin dehydrogenase (HPGD); purified HPGD, NADH fluorescence kinetic, PGE2 substrate; Potency, µM, for inactives: at the highest dose activity change, negative = inhibition, hits mostly inhibitors; hit rate 4.3% among 150,000; AID 894; also: potency is read from the fitted curve at half-maximal effect
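20 nM HPGD preincubated 15 min at room temperature with compound in 50 mM Tris-HCl pH 8, 0.01% Tween 20. Started with 1 mM NAD+ and 30 uM prostaglandin E2; NADH fluorescence (360/450 nm) read 5 times over 30-s intervals, last minus first.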
PNC inhibitor: blocks assembly of the perinucleolar compartment; hit rate 3.1% among 140,000; AID 2417; activity change (PNC), negative = inhibition, % at 10 µM; PC3M PTB-GFP, PNC prevalence imaging, 16 h; active compounds read low;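 active = readout at or below -70, meaning at least 70% loss of cells showing the perinucleolar compartment, a nuclear body marking cancer cells; inconclusive = readout between -30 and a set limit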;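 also: plate controls were DMSO wells for no effect and camptothecin positive control wells for full effect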
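Read-out is percentage of cells bearing a perinucleolar compartment, from automated 20x imaging of fixed, Hoechst-stained PC3M PTB-GFP cells. Cells were seeded 4 h, then exposed 16 h to compound (23 nl of library stock) in duplicate plates.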
Lamin A splicing: LMNA splicing modulation; hit rate 0.01% among 200,000; Potency, µM (series often up to 46.1 µM), for inactives: at the highest dose ratio change, negative = inhibition, hits mostly inhibitors; HeLa LMNA splicing GFP/RFP minigene ratio, 48 h; AID 1487; active = well fitted inhibition curve with a large enough effect in the signal ratio, with a control signal flat, not every such curve was filed as active; inconclusive = small, poorly fitted or top-dose-only effect, or effect the other way, or a change in a side signal; the % refers to the signal ratio; also: potency is read from the fitted curve at half-maximal effect
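Read-out is the ratio of GFP to DsRed2 object intensity, acquired by 488 nm laser-scanning cytometry on HeLa lamin A-EGFP minigene reporter cells. Compound incubation 48 hrs at 37 °C in Opti-MEM with 2% FBS; DMSO 0.5% final.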
Active calls of the source: *; ? = inconclusive; . = not tested or not shown; ! = not active in a repeat; [ ] = remark or other dose. Unless noted, calls follow the shape of the dose curve; as a rule, active = well fitted inhibition curve with a large enough effect (not every such curve was filed as active); inconclusive = small, poorly fitted or top-dose-only effect, or another doubt; inactive = no such curve, though single readings can be large or run the other way. Unless noted, % is scaled to controls: 0 for no effect and ±100 for the full control effect.

SMILES	12-hLO inh	ALDH1A1 block	HPGD inh	PNC inhibitor	Lamin A splicing
CC(C)c1nc2ccc(Br)cn2c1NC1CCCC1	.	?	.	.	-16%[46 µM]
COc1ccc(S(=O)(=O)N2CCC(C(=O)N3CCCC3)CC2)cc1	2%	-13%	-11%	-6	0%
O=C1NC2(CCCc3ccccc32)C(=O)N1Cc1nnc(-c2ccccc2Br)o1 (configuration not stated)	-7%	?	-28%	-83*	?
O=C(O)CNC(=O)C(Cc1ccccc1)NC(=O)OCc1ccccc1 (configuration not stated)	.	0%	.	.	.
Cc1cc(/C=N/n2cnnc2)c(C)n1-c1cc(Cl)ccc1Cl	-3%	22µM*	-24%	-11	?
Cc1cc(C(=O)CN2C(=O)NC3(CCCc4ccccc43)C2=O)c(C)n1Cc1ccccc1 (configuration not stated)	-2%	?	-24%	16	5%
C/C=C1/C(=O)C[C@@H]2[C@H]3CCC4=CC(=O)CC[C@]4(C)[C@@H]3CC[C@]12C	.	-7%	.	.	.
Cc1noc(NS(=O)(=O)c2ccc(NC(=O)CSc3nc4ccccc4s3)cc2)c1C	-11%	10µM*	28µM*	?	4%
Fc1cc2[nH]c(=S)[nH]c2cc1Cl	.	32µM*	.	.	.
c1ccc(OCc2nn3c(Cn4cnc5ccccc54)nnc3s2)cc1	2%	19µM*	11µM*	?	-15%
O=C(c1cccc(-c2nnc(-c3ccccc3)o2)c1)N1CCCCC1	3%	?	7.9µM*	?	-3%
CCOc1ccccc1CNC(=O)CN1C(=O)CCc2cc(S(=O)(=O)N3CCCCC3)ccc21	.	.	.	.	-9%[46 µM]
CC1Cn2c(CCc3ccccc3)nnc2S1 (configuration not stated)	8%	?	28µM*	29	1%
COc1ccc(NC(=O)CC2C(=O)N(c3ccc(Cl)cc3)C(=S)N2CCc2ccccn2)cc1 (configuration not stated)	-10%	16µM*	-19%	3	?
CC(=O)Nc1sc2c(c1C(c1ccc(Cl)cc1)N1CCOCC1)CCCC2 (configuration not stated)	-22%	0%	3%	-106*	?
O=C(O)CSSCC(=O)O	-1%[11.4 µM]	-4%[13.5 µM]	-3%	.	.
CC#CC(=O)N1CCC(CCc2ccccc2)(C(=O)OCC)CC1	.	5%	.	.	.
CN(C)C(=O)COC(=O)c1ccccc1Nc1ccc(SC(F)F)cc1	-12%	?	?	-105*	?
CN1CCN(/C=C2\SC(=S)NC2=O)CC1	-6%	1%	-12%	22	1%
Cc1cc(SCC(=O)c2ccccc2)nc2ccccc12	3%[11.4 µM]	-5%[13.5 µM]	-25%	.	.
Cc1csc(NC(=O)c2cc3c(s2)CCC3)n1	-18%	?	7.9µM*	-11	?
COc1ccccc1CCn1c(=O)c(CCc2ccccc2)nc2cncnc21	.	?	.	.	12%
CCCCCCOC(=O)CCc1c(C)nc(N)[nH]c1=O	-1%	19%	1%	29	-4%
COc1ccc(Cl)cc1-n1c(C)cc(C(=O)O)c1C	-1%	?	13µM*	-22	15%
N#CC(=C1CCCC1)c1nc(-c2ccccc2)cs1	-16%	-11%	-13%	74	-8%
SMILES	12-hLO inh	ALDH1A1 block	HPGD inh	PNC inhibitor	Lamin A splicing
Cc1cccc(OC(=O)c2cc(-c3ccc(Cl)cc3)on2)c1C	.	.	.	.	20%[46 µM]
O=C(CSc1nnnn1C1CCCCC1)Nc1ccc2c(c1)OCO2	1%	7.9µM*	-3%	-17	10%
CC1Cc2c(-c3ccccc3)nc3c(c2CO1)CN(CCOc1ccccc1)CC3 (configuration not stated)	.	-5%[13.5 µM]	.	.	.
O=C(O)CCCCCNS(=O)(=O)c1cccc2nsnc12	-2%	4%	-3%	33	-3%
O=C(OC(C(=O)Nc1ccc(Cl)cc1C(F)(F)F)c1ccccc1)c1c(Cl)cccc1Cl (configuration not stated)	-2%	3.2µM*	-8%	75	-12%
CC(=O)N1C2(C=CC1(C)C(=O)NCCN1CCOCC1)CCCCC2 (configuration not stated)	0%	-12%	-9%	.	.
COCCCNC(=O)c1ccccc1SC	-3%	2%	32µM*	-107*	-1%
COc1ccc(NC(=O)C2(c3ccc(NC(=O)c4ccc(C)cc4)cc3)CCCC2)cc1	9%	-8%	?	7	3%
CCCCOc1ccc(S(=O)(=O)Nc2cccc(-c3ccc(N4CCOCC4)nn3)c2)cc1	.	.	.	.	-2%[46 µM]
CC(C)[C@@H](CC(=O)N[C@@H]1CCNC[C@H]1C(=O)N[C@H](CC(=O)N[C@@H](CCC(=O)O)CC(=O)O)Cc1ccccc1)NC(=O)C[C@H](CO)NC(=O)[C@@H]1CCCC[C@H]1N	3%	-1%	-4%	.	.
CC(C)CCOC(=O)/C=C/c1ccccc1	2%	-3%	-1%	.	.
COc1ccc(C(C)=O)cc1CSc1nc(Nc2ccc(F)c(F)c2)c2ccccc2n1	.	.	.	.	10%[46 µM]
CC(C)NC(=O)c1onc(CSc2ccccc2)c1C(=O)O	2%	-14%	-5%	83	4%[0.0737 µM]
Cn1nnnc1SCCNS(=O)(=O)c1ccccc1	0%	-10%	-10%	?	3%
NC(=O)c1c(NC(=O)CCCn2cnc([N+](=O)[O-])n2)sc2c1CCCC2	.	1.6µM*	.	.	.
O=C(NC(NC(=S)Nc1c(Cl)cc(Cl)cc1Cl)C(Cl)(Cl)Cl)OCc1ccccc1 (configuration not stated)	2%	3.5µM*	-8%	1	?
O=C(NCc1cccs1)c1ccccc1[N+](=O)[O-]	1%	8%	13µM*	?	4%
CCOC(=O)C1CCN(C(=O)CSCCSCC(=O)N2CCC(C(=O)OCC)CC2)CC1	6%	11µM*	-10%	-9	7%
Cc1ccccc1OCC(=O)Nc1ccc2c(c1)C(=O)c1ccccc1C2=O	-4%	18µM*	-15%	44	-7%
O=C(/C=C/c1cccc(Br)c1)NCC1CCCCC1	-2%	11µM*	-22%	-13	-10%
N#Cc1cc2c(nc1SCc1ccccc1)CCCC2=O	-3%	?	-21%	-25	2%
